# Experimental data published in PubChem BioAssay (EPA / NIEHS).
# Active and inactive are the calls of the source. How the source made its calls: active means hit-call score of the fitted dose curve at least 0.9, where 1 is the maximum; inactive means score below 0.9.
# Read-out: CYP2E1 (gene 1571)
# Assay: LTEA_HepaRG_CYP2E1: Life Technologies and Expression Analysis (LTEA) Assay for CYP2E1 using HepaRG (AID 2283485)
# Conditions: mRNA level, 48 h; actives raise or lower the signal
# Method: LTEA_HepaRG is a cell based, multiplexed-readout assay that uses HepaRG, a human liver cell line, with measurements taken at 48 hours after chemical dosing on a 96-well plate.LTEA_HepaRG_CYP2E1 is one of 102 assay component(s) measured in the LTEA HepaRG cell culture assay. It is a marker of NR mediated metabolism.Data from the assay component LTEA_HepaRG_CYP2E1 was analyzed into 1 endpoint. This assay endpoint, LTEA_HepaRG_CYP2E1, was analyzed with bidirectional fitting relative to DMSO as the negative control and baseline of activity. Using a type of inducible reporter, measures of mRNA induction for gain or loss-of-signal activity can be used to understand regulation of transcription factor activity. To generalize the intended target to other relatable targets, this assay endpoint is annotated to the cyp intended target family, where the subfamily is xenobiotic metabolism.
# A total of 1060 chemcials from the ToxCast library were tested in eight-point concentration-response experiments. Cell culture and cytotoxicity assays were conducted at Thermo Fisher Scientific's Custom Services facility (Madison, WI). A single lot of human HepaRG cells (Thermo Fisher Scientific, Frederick, MD) was used for the cell culture experiments. 96-well format collagen type I coated plates of human HepaRG cells were prepared using established methods. Briefly, cryopreserved HepaRG cells were thawed, plated at a density of approximately 100,000 cells/well in HepaRG Thaw, Plate, and General Purpose media (HPRG770, Thermo Fisher Scientific), and incubated for 48 hours. 0.5% DMSO was selected as vehicle control to balance the requisite need of DMSO in HepaRG cultures to maintain differentiation (for example, baseline metabolism, proportions of hepatocytes vs. cholangiocytes), while enabling further hepatic receptor pathway activation (for example, PXR and CAR) in response to chemical exposure. 48 hours after plating, the culture medium was replaced with HepaRG Serum-Free Incudtion Media. Cells were exposed to each test chemical in duplicate and maintained in CO2 incubators for another 48 hours. Chemical plates were thawed to room temperature and 200x concentrations of treatment groups were prepared. 8-point conentration-reponse curves were made with the highest exposure at 100 uM, followed by half-log dilutions, all in 0.5% DMSO. Each test plate contained variouse controls, induction positive controls (1mM phenobarbital), cytotoxicity positive controls ([…] aflatoxin B1), vehicle controls (0.5% DMSO), and total lysis controls (0.5% DMSO). Cell morphology images were taken using an Essen IncuCyte FLR automated microscope, with six 96-well plates imaged in about 24 minutes. Images were captured and exported and JPEG files. Spent culture media was transfered to black-well plates for the LDH assay, and remaining media was sorted at -80 C for later use. Cells were treated with RLT buffer and frozen until shipped for gene expression analysis. Total RNA was isolated from the cell suspension in 75 uL of Buffer RLT (Qiagen, Germantown, MD 20874) by Quintiles/Expression Analysis (Durham, NC) using a custom isolation procedure. Total RNA from each plate well was transferred to a preamplification plate. Fluidigm's 96.96 Dynamic ArrayTM (Fluidigm, Amsterdam, the Netherlands) technology was used for gene expression analyses by quantitative reverse transcription polymerase chain reaction (qRT-PCR, performed by Quintiles/Expression Analysis, Durham, NC)89. Standard TaqManTM Assays (Applied Biosystems/ThermoFisher Scientific, Foster City, CA) were used to assess the expression of 93 genes selected based on their selectivity and sensitivity to important hepatic receptors known to be modulated by environmental chemicals; importance in human hepatocyte functionality; and hepatotoxicity. […]
Compound,outcome,AC50
O=C1CCCCCN1,inactive,
CCCCC(CC)COC(=O)CCCCCCCCC(=O)OCC(CC)CCCC (stereo not given),inactive,
Cc1ccc(S(=O)(=O)O)cc1C,inactive,
Fc1ccccc1[C@@H](F)COC1CCC(Nc2ncnc3[nH]ncc23)CC1 (stereo not given in full),,12.7 µM (active)
CC(C)=CCCC(C)=CC=O,inactive,
C1=CCCC=CCCC=CCC1,inactive,
COc1ccc(/C=C/S(=O)(=O)NC(=O)c2ccc(C)cc2Cl)cc1,,69.6 µM (active)
CC[C@H](C)C(=O)O[C@H]1C[C@@H](C)C=C2C=C[C@H](C)[C@H](CC[C@@H]3C[C@@H](O)CC(=O)O3)[C@H]21,,29.8 µM (active)
O=c1n(CC2CO2)c(=O)n(CC2CO2)c(=O)n1CC1CO1 (stereo not given),inactive,
C[C@](N)(Cc1ccc(O)c(O)c1)C(=O)O,inactive,
Oc1ccc2c(c1)-c1ccccc1C2,inactive,
O=C1CCC(N2C(=O)c3ccccc3C2=O)C(=O)N1 (stereo not given),inactive,
CCCCCCCCCCCCc1ccccc1,inactive,
CCOC(=O)COc1ccc2c(c1)CC(NCC(O)c1cccc(Cl)c1)CC2 (stereo not given),inactive,
CCN(C(=O)c1cc(C)cc(OC[C@H](C)Nc2ccncc2)c1)C(C)C,,27.9 µM (active)
COc1ccc2sc(C(=O)Nc3nnn[nH]3)c(OC(C)C)c2c1,,91.6 µM (active)
CCNc1ccccc1,inactive,
COc1ccc(-n2nc(C(F)F)cc2-c2ccc(S(C)=O)cc2)cc1 (stereo not given),,25 µM (active)
CCCCCCCCCCCCCCCO,inactive,
Cn1c(=O)cc(Oc2ccc(F)cc2F)c2cnc(NCC(C)(C)O)nc21,,50 µM (active)

Compound,outcome,AC50
O=C(CCCCCCCCc1cccnc1)N1CCC(C=C(c2ccccc2)c2ccccc2)CC1,,14.1 µM (active)
CN(C)c1ccc(N=NS(=O)(=O)O)cc1,,22 µM (active)
CC(C)CCCCCCCOC(=O)CCCCC(=O)OCCCCCCCC(C)C,inactive,
CC(=O)c1ccc2c(c1)[C@H](NC(=O)c1ccc(F)cc1)[C@@H](O)C(C)(C)O2,inactive,
CCCCC(CC)COC(=O)c1ccc(C(=O)OCC(CC)CCCC)cc1 (stereo not given),inactive,
Nc1cccc(N)c1,inactive,
O=C1OC(=O)C2C3C=CC(C3)C12 (stereo not given),inactive,
Cc1[nH]cnc1C[C@H]1CCc2c(C)c3ccccc3n2C1=O,,17.6 µM (active)
CC(C)c1cccc(C(C)C)c1N1C(=O)c2ccc(O)cc2C1=O,,89.7 µM (active)
O=C(O)c1cc(N=Nc2ccc(S(=O)(=O)Nc3ccccn3)cc2)ccc1O,inactive,
CC[C@H]1OC(=O)[C@H](C)[C@@H](O[C@H]2C[C@@](C)(OC)[C@@H](O)[C@H](C)O2)[C@H](C)[C@@H](O[C@@H]2O[C@H](C)C[C@H](N(C)C)[C@H]2O)[C@](C)(O)C[C@@H](C)C(=O)[C@H](C)[C@@H](O)[C@]1(C)O,,16 µM (active)
CC1(C)C(=O)N(Br)C(=O)N1Br,inactive,
On1ccccc1=S,inactive,
Cn1cnc([N+](=O)[O-])c1Sc1ncnc2nc[nH]c12,,1.45 µM (active)
CC(C)CC(C)(O)C#CC(C)(O)CC(C)C (stereo not given),,64.7 µM (active)
Cc1ccc(N)cc1O,,30.8 µM (active)
C=CCCCCCCCCC(=O)O,inactive,
COC(=O)CC(=O)OC,,33 µM (active)
CC(C)CCCCCCOC(=O)c1ccc(C(=O)OCCCCCCC(C)C)c(C(=O)OCCCCCCC(C)C)c1,inactive,
CC(O)CN(CCN(CC(C)O)CC(C)O)CC(C)O (stereo not given),inactive,
